Bioassay records: PubChem, Columbia University Molecular Screening Center
Only some compounds are listed: those with a hit (about 1.8% of all), similar ones and a draw of the others.
E-sel TNF inh: blocks E-selectin expression induced by TNF alpha; HUVEC TNFa-induced E-selectin immunofluorescence, high content; inhibition, % at 2 µM; hit rate 0.71% among 120,000; AID 1246;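 active = inhibition above the batch mean plus 3 SD, and confirmed as a hit on visual image review, cut at about 43% in these data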;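 note: 0% = TNF-stimulated DMSO wells and 100% = unstimulated control wells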
HUVEC tox IL1B: HUVEC cytotoxicity counter-screen, IL-1B stimulated | HUVEC cell count loss, Hoechst imaging | cell count reduction, % at 2 µM | hit rate 0.41% among 94,000;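 active = cell count reduction more than 3 SD above the screen-wide mean, cut at about 70% in these data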;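 note: normalized per plate to untreated control cells as the no-loss baseline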
TNFa cytotox: toxic to HUVEC cells under TNF alpha stimulation; HUVEC TNFalpha-stimulated, Hoechst cell count, imaging; AID 848; hit rate 0.17% among 93,000; cell count reduction, % at 2 µM;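 active = cell count reduction exceeding the screen mean by over 5 SD, scaled to untreated wells per plate, cut at about 78% in these data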;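 note: cells counted after 24 h of TNF alpha exposure following the 1 h pretreatment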
VCAM1 TNFa inh: reduces TNF alpha induced VCAM1 expression in HUVEC. HUVEC TNFa-induced VCAM-1 immunofluorescence, high-content imaging. inhibition, % at 2 µM. hit rate 0.48% among 95,000. AID 802;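 active = inhibition above the batch mean plus 3 SD, with images confirmed as a hit by eye, cut at about 37% in these data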;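 note: 0% = TNF-stimulated DMSO wells and 100% = unstimulated control wells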
NFkB transloc pot: enhances IL-1B driven NFkB nuclear translocation. HUVEC IL-1B NFkB p65 nuclear translocation imaging. activation, % at 2 µM. hit rate 0.3% among 94,000;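 active = activation above 40%, about the mean plus 3 SD, also judged a hit on visual image review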;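 note: percent activation is computed from the nuclear over cytoplasmic p65 intensity ratio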
IL1B NFkB inh: blocks IL-1B driven NFkB nuclear translocation in HUVEC cells | HUVEC IL-1B NFkB p65 nuclear translocation imaging | inhibition, % at 2 µM | hit rate 0.43% among 94,000 | AID 796;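 active = inhibition above about 30% together with a positive call from visual inspection of the well image, limit read from the data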;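 note: nuclear over cytoplasmic p65 intensity ratio measured by imaging; 0% = IL-1B stimulated DMSO wells and 100% = unstimulated DMSO wells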
An asterisk follows results filed as active; x = no result shown.

SMILES | E-sel TNF inh | HUVEC tox IL1B | TNFa cytotox | VCAM1 TNFa inh | NFkB transloc pot | IL1B NFkB inh
COc1ccc(C(=O)C2CCCN(Cc3cccn3-c3ccc(Cl)cn3)C2)c(OC)c1 (centres undefined) | -22 | x | x | x | x | x
O=c1cc(O)n(-c2ccc(F)cc2)c(=S)[nH]1 | 71* | 2 | -14 | 6 | 7 | -7
CC(=O)c1nnn(-c2nc(N)nc(N(c3ccccc3)c3ccccc3)n2)c1C | 61* | -17 | -13 | 4 | -4 | 4
CCC(C)(c1nnnn1-c1c(C)cccc1C)N(N=O)c1ccccc1Cl (centres undefined) | 25 | x | x | x | x | x
Cc1ccc(NC(=S)NCc2ccccc2)cc1[N+](=O)[O-] | -1 | x | x | x | x | x
CCNc1nc(N)nc(Oc2ccc(C(=O)OC)cc2)n1 | -17 | -4 | -18 | -6 | 5 | -5
Cc1cccc2sc(NNC(=O)c3cc(-c4cccs4)nc4ccccc34)nc12 | -23 | x | x | x | x | x
Nc1cc(=O)[nH]c(=S)n1-c1cccc(C(F)(F)F)c1 | -2 | 22 | -38 | 32 | -10 | 10
COc1ccc(CCNC(=O)CSc2nc(-c3ccco3)cc(C(F)(F)F)n2)cc1OC | 68* | 9 | -19 | 10 | 25 | -25
CC1CCN(C(=O)c2scc3c2OCCO3)CC1 | x | -10 | -18 | -10 | 40 | -40
CCS(=O)(=O)Nc1ccc(-c2cc(-c3ccccc3)c3cc(C)ccc3n2)cc1 | 79* | x | x | x | x | x
O=C(O)C1CC=CCC1C(=O)NNc1ccccc1 (centres undefined) | -47 | x | x | x | x | x
CSc1oc(-c2ccco2)nc1S(=O)(=O)c1ccccc1 | x | 11 | 82* | 13 | -13 | 13
Cc1cc2ccccc2n1CCNC(=O)c1cccs1 | x | 37 | 7 | 10 | -59 | 59*
CCN(CC)C(=O)CSc1nnc(-c2ccccc2)n1-c1ccccc1 | x | -42 | -35 | 4 | -38 | 38*
O=C(/C=C/c1ccc(F)cc1)NC(=S)Nc1ccccc1C(=O)NC1CCCCC1 | 54* | 22 | 25 | -14 | 5 | -5
O=C(O)c1ccc(NCc2ccncc2)cc1 | x | 16 | 84* | -16 | 3 | -3
[O-][n+]1onc2c1C(N1CCOCC1)CCC2N1CCOCC1 (centres undefined) | 82* | 1 | -34 | -10 | 10 | -10
COC(=O)C1=NNC2(c3ccc(Cl)cc3)C(=O)N(c3ccccc3)C(=O)C12 (centres undefined) | 22 | x | x | x | x | x
CCC(=O)NCCc1nc2cc(NC(=O)c3ccc(OC)cc3)ccc2n1C | 12 | 3 | -3 | 5 | -15 | 15
C=C(c1ccc(O)cc1)c1ccc(O)cc1 | -8 | 3 | 4 | 5 | 25 | -25
CCOC(=O)N1CCc2c(sc3c2c(=O)n(Cc2ccccc2)c(=O)n3Cc2ccccc2F)C1 | -16 | x | x | x | x | x
CC(Sc1nnc(-c2cccs2)n1Cc1ccccc1)C(=O)NCc1ccc2c(c1)OCO2 (centres undefined) | 80* | -28 | -26 | -10 | 11 | -11
C=CCc1cc(C=O)cc(OC)c1OCc1ccc(Cl)cc1 | 26 | 93* | -4 | 9 | 0 | 0
O=c1c2cc3c(=O)n(-c4ccccc4O)c(=O)c3cc2c(=O)n1-c1ccccc1O | -12 | x | x | x | x | x
SMILES | E-sel TNF inh | HUVEC tox IL1B | TNFa cytotox | VCAM1 TNFa inh | NFkB transloc pot | IL1B NFkB inh
CCn1cc(S(=O)(=O)CC(=O)Nc2cc(C)ccc2C)c2ccccc21 | 62* | -11 | -3 | 26 | -3 | 3
CSCCC(NC(=O)OCc1ccccc1)C(=O)O (centres undefined) | -18 | -27 | -24 | 97* | -10 | 10
COc1ccc(CC(=O)OCc2cc3ccc(C)cc3[nH]c2=O)cc1 | x | -18 | 71 | 93* | 12 | -12
COc1ccccc1-n1c(=O)[nH]c2c(C(N)=O)nc(C3CCCCC3)nc21 | 68* | -7 | -8 | 1 | -4 | 4
CC1(c2ccc(C#N)cc2)NC(=O)N(CC(=O)Nc2cc(S(=O)(=O)N3CCOCC3)ccc2Cl)C1=O (centres undefined) | 25 | x | x | x | x | x
CC(C)(C)NC(=O)C(c1ccccn1)N(C(=O)C1CSC(=O)C1)c1ccc(F)cc1 (centres undefined) | -5 | 35 | 9 | -24 | -20 | 20
CCOc1cc(C2NC(=O)NC(C)=C2C(=O)NCc2ccccc2)c(Cl)cc1O (centres undefined) | -73 | -6 | -14 | -9 | -1 | 1
Cc1ccccc1Cn1nc(C)c(NC(=O)c2cc3n(n2)C(C(F)F)CC(C(F)F)N3)c1C (centres undefined) | 2 | 78* | 6 | 11 | -96 | 96*
Oc1ccc(N2CCN(c3ncnc4sc5c(c34)CCC5)CC2)cc1 | x | -50 | -18 | 86* | 19 | -20
